Source: PubChem (National Center for Advancing Translational Sciences (NCATS))
HT1080-NT tox = kills 2HG-producing HT-1080-NT fibrosarcoma cells; HT-1080-NT fibrosarcoma viability, CellTiter-Glo ATP luminescence, 48 h; Potency, µM (series often up to 46.1 µM), without a hit: top-dose activity, negative = less viability, most hits filed as cytotoxic; actives 1.6% (n = 360,000); AID 686970;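 note: NT is the 2HG producing partner of a matched IDH1 knockdown line; 0% = DMSO-treated cells and -100% = media-only wells without cells; nearly all actives have a fitted effect of over 55% in size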
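Viability of the 2HG-overproducing fibrosarcoma line after 48 hours of compound exposure at 37 degrees C was determined by luminescence with CellTiter-Glo, and concentration-effect curves were then fitted and categorized.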
HepG2 tox = counter-screen for TGF-b inhibitors: cytotoxicity in HepG2 cells | Potency, µM (series often up to 46.1 µM), for the others: at the highest dose activity change, negative = cytotoxicity, hits mostly cytotoxic | AID 588856 | actives 0.76% (n = 410,000) | HepG2 CAGA-GFP viability, ATP luminescence, 18 h
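HepG2 CAGA-GFP cells (1000/well, DMEM with 1% FBS) received compound, then TGF-beta at 500 pg/mL final, and were incubated 18 hours at 37 degrees C. Viability was read by CellTiter-Glo luminescence. Media-only wells were set as complete cell-killing and DMSO as no toxicity.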
HT1080 IDH1KD tx = kills HT-1080 cells with IDH1 knockdown; HT-1080 IDH1 knockdown viability, ATP luminescence, 48 h; Potency, µM (highest dose often 46.1 µM), for the others: at the top dose activity, negative = toxicity, most hits filed as cytotoxic; actives 2% (n = 360,000); AID 686971;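 note: 0% = DMSO wells and -100% = cell-free medium wells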
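Using the IDH1-knockdown HT-1080 line run in the same batch and compound series as the NT line, viability after 48 h at 37 °C was determined by CellTiter-Glo luminescence and expressed as % activity.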
DT40 TDP1 CPT = DT40-hTDP1 cell growth loss with CPT. chicken DT40 Tdp1-/-;hTDP1 cells + 20 nM CPT, ATP luminescence, 48 h. Potency, µM (series often up to 46.2 µM), for inactives: top-dose activity change, negative = growth inhibition, most hits filed as inhibitors. actives 12% (n = 420,000). AID 686979; note: % is set by controls: 0 for no effect and ±100 for the full control effect; nearly all actives have a fitted effect of over 55% in size
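Chicken DT40 Tdp1-/- cells stably complemented with human TDP1 were seeded at 400 cells/well in medium containing 20 nM camptothecin, exposed to pin-transferred compounds, and grown at 37 °C for at least 48 hr. Viability was read as ATP luminescence.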
TDP1 cell noCPT = qHTS for Inhibitors of human tyrosyl-DNA phosphodiesterase 1 (TDP1): qHTS in cells in absence of CPT | AID 686978, 2013 | actives 15% (n = 420,000) | Potency, µM (doses to about 46.2 µM), for inactives: top-dose activity change, negative = growth inhibition, usual class: inhibitors | DT40 Tdp1-/- hTDP1 cells, no CPT, ATP luminescence, 48 h; note: % is set by controls: 0 for no effect and ±100 for the full control effect; nearly all actives have a fitted effect of over 55% in size
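DT40 Tdp1-/-;hTDP1 cells, no CPT (DMSO vehicle only), 400 cells/well; compounds pin-transferred; ≥48 hr, 37 °C; CellTiter-Glo 30 min RT dark, luminescence read.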
TGFb inhibitor = blocks TGF-b signaling; AID 588855; Potency, µM (doses to about 46.1 µM), without a hit: top-dose activity, negative = inhibition, most hits filed as inhibitors; HepG2 CAGA-GFP TGF-b/SMAD3 reporter, GFP fluorescence, 18 h; TGF-beta stimulated, 500 pg/mL final; actives 1.2% (n = 410,000); note: % is set by controls: 0 for no effect and ±100 for the full control effect; nearly all actives have a fitted effect of over 65% in size
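Inhibition of TGF-beta-driven CAGA-GFP reporter expression in HEPG2 cells is measured by cellular GFP fluorescence after 18 h stimulation with 500 pg/mL recombinant TGF-beta in 1% FBS medium at 37 degrees C.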
The depositor's hits bear a star; ? = inconclusive; / = no result given; ! = not active in a repeat; [ ] = dose if it differs, or a comment. Shown are actives, neighbours in structure and some others; about 17% of the full set was active somewhere. Calls come from the whole dose curve; as a rule, active = well fitted curve in the direction sought with a large enough effect; inconclusive = small, poorly fitted or top-dose-only effect, or another doubt; inactive = no such curve, though single readings can be large; an effect the other way counts as inactive or inconclusive. Potency is the fitted concentration of half-maximal effect.

SMILES	HT1080-NT tox	HepG2 tox	HT1080 IDH1KD tx	DT40 TDP1 CPT	TDP1 cell noCPT	TGFb inhibitor
O=C(Nc1cccc(Cl)c1)c1cc2c(=O)[nH]c3ccccc3c2s1	/	-3.7%	/	-1.4%	-17.5%	-13.1%
Cc1ccn2c(Nc3c(C)cccc3C)c(-c3ccc(Cl)s3)nc2c1	/	-23.5%	/	13µM*	18.4µM*	?
O=C(CN1CCc2cc3c(cc2C1)OCCCO3)Nc1ccc(F)cc1	-17.3%	-13.1%	-6.7%	?	?	?
Cn1c(=NC(=O)c2ccc(F)cc2)sc2cc(Br)ccc21	/	8.1%	/	-10.9%	-15.5%	16.6%
CC1CN(CC(=O)Nc2cccc(C(=O)Nc3cccc(C(F)(F)F)c3)c2)CC(C)O1 (centres undefined)	-24.3%	-30.2%	?	23.1µM*	23.1µM*	-13.3%
CCN(CC)S(=O)(=O)c1cccc(NC(=O)COC(=O)c2[nH]c(C)c(C(C)=O)c2C)c1	-0.4%	-17.6%	?	1.84µM*	1.03µM*	-20.0%
Cc1cccc(C(=O)NCC(=O)N2CCN(S(=O)(=O)c3cc(C)ccc3C)CC2)c1	-7.3%	-21.6%	-1.9%	?	?	-16.6%
O=C(CC1OC(=O)c2ccccc21)Nc1ccccc1N1CCOCC1 (centres undefined)	2.3%	0.5%	1.7%	27.8%	-24.9%	1.5%
Cn1c(=O)c2cc(NC(=O)CCc3ccc4c(c3)OCO4)ccc2n1Cc1ccc(F)cc1	-5.2%	-1.7%	?	16.4µM*	?	4.9%
COc1ccc(N2CCN(C(=O)c3ccc(CNS(=O)(=O)c4ccc(C)cc4)cc3)CC2)cc1	-27.7%	-28.3%	?	?	11.6µM*	-14.5%
COc1ccc(-c2cc3ccc(O)c(CN4CCCC4)c3oc2=O)cc1OC	/	-1.5%	/	?	?	5.5%
O=C(CSc1nc2ccccc2nc1SCC(=O)N1CCCCC1)N1CCCCC1	?	0.0%	-26.4%	16.4µM*	?	-20.0%
O=C1N=C(N2CCOCC2)S/C1=C\c1ccccc1OS(=O)(=O)c1ccccc1	-12.0%	-3.1%	8.8%	11.6µM*	8.2µM*	-4.4%
O=C1NC(=O)/C(=C\c2ccccc2OCc2ccccc2)S1	-13.3%	-18.2%	-25.1%	-2.4%	-12.7%	-3.0%
COc1cc2c(cc1OC)CN(C(=O)CCC(=O)c1ccc(F)cc1)CC2	?	6.9%	?	18.4µM*	11.6µM*	-2.1%
CCOC(=O)c1sc(NC(=O)c2cc(-c3ccccc3)nc3ccccc23)c(C#N)c1C	2.91µM*	-4.0%	5.17µM*	7.31µM*	5.8µM*	?
Cc1ccc(/C(O)=C2\C(=O)C(=O)N(C)C2c2ccc(F)cc2)cc1 (centres undefined)	-0.1%	11.8%	-1.6%	-3.4%	-19.8%	17.6%
O=C(O)c1ccc(CNC(=O)C2CCN(S(=O)(=O)c3ccc4c(c3)OCCO4)CC2)cc1	8.7%	55.5%	-1.3%	-2.1%	-1.8%	3.8%
COc1ccc(OC)c(NC(=O)CSc2ncnc3c2cnn3-c2ccccc2Cl)c1	-21.7%	2.8%	-23.9%	2.06µM*	1.3µM*	-33.1%
COc1ccc(OC)c(NC(=O)/C=C/c2ccc(S(=O)(=O)N3CCOCC3)cc2)c1	-2.8%	-2.7%	0.6%	25.9µM*	?	-2.6%
COc1ccc(C2/C=C\CN(C(=O)OCc3ccccc3)CC(=O)N2Cc2ccc(F)cc2)cc1 (centres undefined)	-23.6%	-23.3%	?	?	?	?
O=c1[nH]c(CN(CCO)CCO)nc2c1C1(CCCCC1)Cc1ccccc1-2	-8.2%	7.3%	-5.2%	?	-0.1%	-3.9%
Cc1cn(CC(=O)NCC2CCCO2)c(=O)[nH]c1=O (centres undefined)	0.8%	-14.2%	-1.9%	-22.5%	0.0%	-3.1%
CN(CC(=O)Nc1cccc(F)c1)C(=O)c1ccccc1Sc1ccccc1C#N	-0.3%	-1.3%	0.3%	?	?	13.1%
Cc1cccc(NC(=S)N(CCCN2CCOCC2)Cc2cn(C)c3ccccc23)c1	-6.7%	0.0%	0.3%	18.4µM*	?	3.5%
SMILES	HT1080-NT tox	HepG2 tox	HT1080 IDH1KD tx	DT40 TDP1 CPT	TDP1 cell noCPT	TGFb inhibitor
Cc1cc(NC(=O)C(Cl)Cl)cc2c1OCO2	2.8%	1.0%	-3.5%	-28.0%	?	-5.5%
COc1ccccc1CNC(=O)C(CCSC)NC(=O)c1cccc(S(=O)(=O)N2CCOCC2)c1 (centres undefined)	4.4%	6.6%	23.4%	-6.1%	-26.5%	5.7%
Cc1ccc(/C=C/C(=O)N2CCCN(C(=O)/C=C/c3ccc(C)cc3)CC2)cc1	-12.0%	0.3%	-21.0%	?	14.6µM*	-18.4%
CCOc1ccc(-c2nnn(CC(=O)NCc3ccc(F)cc3)n2)cc1OCC	0.1%	-15.2%	1.2%	-18.9%	-10.1%	7.2%
CCc1ccc(S(=O)(=O)NCc2cn3cccc(C)c3n2)s1	-7.4%	2.5%	-0.3%	18.4µM*	16.4µM*	10.4%
CCCCCCC(=O)N/N=C1\CCCc2ccccc21	-3.9%	-10.3%	-0.1%	-4.9%	-13.8%	5.4%
COc1ccccc1/C=C/c1nc2ccccc2n1C(C)C	/	-49.1%	/	18.4µM*	20.6µM*	?
CCCn1c(SCC(O)c2ccccc2)nc2ccccc21 (centres undefined)	/	-11.5%	/	-25.9%	?	?
COc1cc(NC(=O)N2CCC(CN3CCc4ccccc4C3)CC2)cc(OC)c1	/	-28.3%	/	-28.5%	-26.5%	-2.6%
O=C(/C=C\N1CCOCC1)c1ccc(Br)cc1	-2.5%	-18.6%	-3.3%	8.4%	4.4%	-1.3%
COc1ccc(S(=O)(=O)Nc2ccc(Nc3ccccc3)cc2)cc1	0.3%	-40.2%	-0.1%	20.6µM*	?	?
Cc1ccc(NC(=O)C2CCCN(C(=O)c3ccc(Cl)cc3)C2)cc1C (centres undefined)	-27.2%	-3.5%	?	4.11µM*	2.91µM*	-18.8%
Cc1ccc(CNC(=O)Cn2cc(C(F)(F)F)ccc2=O)cc1	-0.7%	1.2%	-7.8%	9.0%	-6.2%	-1.1%
COc1ccc(-c2noc(CSc3nnc(-c4ccc(Cl)cc4)n3C)n2)cc1OC	/	-43.8%	/	?	16.4µM*	?
COc1ccc(N2C(=O)CC(Sc3nc(C)c4c(n3)CCCC4)C2=O)cc1 (centres undefined)	14.6µM*	-19.5%	?	18.4µM*	23.1µM*	14.0%
O=C(CSc1nnc(SCc2cccc3ccccc23)s1)Nc1ccc(C(=O)O)cc1	16.0%	2.3%	?	18.4µM*	20.6µM*	7.6%
CCOc1cc(N2CCOCC2)c(OCC)cc1NS(=O)(=O)c1ccc(Cl)s1	?	-22.2%	4.11µM*	4.61µM*	2.91µM*	-20.8%
